Results from PubChem BioAssay (Tox21).
Results filed as inconclusive are left out. A number with no mark means an inactive call. Calls follow the shape of the dose curve; as a rule, active = well fitted activation curve with a large enough effect in the repeat runs; inconclusive = weak or mixed curves; inactive = no such curve, though single readings can be large or run the other way.
% is scaled to controls: 0 for no effect and ±100 for the full control effect.

Assay: qHTS assay to identify small molecule agonists of the estrogen related receptor (ERR) signaling pathway (AID 1224820)
Conditions: ERR reporter cell line, luciferase agonist mode; series mostly up to 46.1 µM; activation: at the top concentration
How it was run: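 ERR reporter cell line (from NTP), 2,000 cells/well, incubated 6 h before compound addition, then 18 h at 37 C. Luminescence measured 30 min after One-Glo reagent at room temperature.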
For `N[C@@H](CCCC(=O)O)C(=O)O`, the “activation” value was 11.6%.
For `O=C(O)Cc1c[nH]c2ccc(O)cc12`, the “activation” value was -20.4%.
In the case of `CC1CNCCN1S(=O)(=O)c1cccc2cnccc12` (stereo not drawn), the “activation” value is reported as 18.2%.
For `NC[C@@H]1O[C@H](c2ccccc2)Cc2c1ccc(O)c2O`, the “activation” value was 0.905%.
For `CC(C)NC[C@@H](O)c1ccc(O)c(O)c1`, the “activation” value was 9.32%.
With `CN1C2CCC1CC(OC(=O)C(O)c1ccccc1)C2` (stereo not drawn) the “activation” value was 6.82%.
With `CS(=O)(=O)c1cccc(CNc2nc(Nc3ccc4c(c3)CCC(=O)N4)ncc2C(F)(F)F)c1` the “activation” value was -23.5%.
In the case of `CCCCCC(O)CCCC(=O)O` (stereo not drawn), the “activation” value is reported as 8.31%.
For `NC1C=CC=C(C(=O)O)C1` (stereo not drawn), the “activation” value was -28.5%.
In the case of `O=C1NC(=O)/C(=C/c2ccc(-c3ccc(F)cc3O)o2)S1`, the “activation” value is reported as -16.6%.
In the case of `NCCCCNCCCN`, the “activation” value is reported as -4.8%.
With `CN(C)CCCc1cc(C(=O)Nc2ccc(-c3ccncc3)cc2)ccc1O` the “activation” value was -10.9%.
With `Cc1ccc2c(c1)C(N1CCN(C)CC1)=Nc1cccnc1N2` the “activation” value was -13.9%.
With `NS(=O)(=O)c1ccc(-n2nc(C(F)(F)F)cc2-c2ccc(Cl)cc2)cc1` the “activation” value was -31.7%.
For `CC(C)C[C@H](NC(=O)[C@H](O)[C@H](N)Cc1ccccc1)C(=O)O`, the “activation” value was 0.815%.
In the case of `CSc1nc(N)c2ncn([C@@H]3O[C@H](COP(=O)(O)OP(=O)(O)OP(=O)(O)O)C(O)[C@H]3O)c2n1` (stereo partly drawn), the “activation” value is reported as 5.62%.
In the case of `CCNC(=O)[C@H]1O[C@@H](n2cnc3c(N)nc(NCCc4ccc(CCC(=O)O)cc4)nc32)[C@H](O)C1O` (stereo partly drawn), the “activation” value is reported as -3.66%.
For `OC[C@H]1O[C@@H](n2cnc3c(NC4CCCCC4)ncnc32)[C@H](O)[C@@H]1O`, the “activation” value was 14.7%.
With `NC1(C(=O)O)CCCCC1` the “activation” value was 6%.
With `O=C(O)c1cc2cc(Cc3cccnc3)ccc2o1` the “activation” value was 14.1%.
With `C[C@@H](NCCc1ccc(O)cc1)[C@@H](O)c1ccc(O)cc1` the “activation” value was -2.85%.
In the case of `CC(C)Cn1c(=O)n(C)c(=O)c2[nH]cnc21`, the “activation” value is reported as -3.74%.
For `Nc1ncnc2c1ncn2C1CCCO1` (stereo not drawn), the “activation” value was 8.38%.
With `C=CC[C@H](N)C(=O)O` the “activation” value was 9.74%.
With `N=c1ccn2c(n1)O[C@H]1C(O)[C@@H](CO)O[C@H]12` (stereo partly drawn) the “activation” value was 3.98%.
With `COc1cc(CC(=O)O)ccc1O` the “activation” value was -14%.
With `CNCCNS(=O)(=O)c1cccc2cnccc12` the “activation” value was -77.5%.
For `COC(=O)[C@H]1[C@H]2C[C@H]3c4[nH]c5ccccc5c4CCN3C[C@H]2CC[C@@H]1O`, the “activation” value was 9.09%.
For `N[C@@H](CC(=O)O)C(=O)O`, the “activation” value was 14.4%.
In the case of `Nc1nc2ccc(Cl)cc2n2c(-c3ccccc3)nnc12`, the “activation” value is reported as -16.9%.
With `CN(C)C(N)=NCCC[C@H](N)C(=O)O` the “activation” value was 8.48%.
With `N[C@H](CO)C(=O)O` the “activation” value was 14%.
For `O=c1cc(-c2ccccc2)oc2c(O)c(O)ccc12`, the “activation” value was -24%.
With `CN1CC(O)C(O)C(O)C1CO` (stereo not drawn) the “activation” value was 8.62%.
With `CCN(CC)CCCCNc1ncc2cc(-c3c(Cl)cccc3Cl)c(NC(=O)NC(C)(C)C)nc2n1` the “activation” value was -75.8%.
For `O=C(O)CCCC[C@@H]1CCSS1`, the “activation” value was 16.8%.
In the case of `COc1ccccc1CNCCCCCCNCCCCCCCCNCCCCCCNCc1ccccc1OC`, the “activation” value is reported as 9.61%.
For `NCCCS(=O)(=O)O`, the “activation” value was -14.5%.
